Results filed as inconclusive are left out. Calls of active or inactive are those of the source. Cut-off read from the data, not from the text of the source, unless noted: active = inhibition above about 80%; inactive = the rest.
How the values were obtained:
[1] = growth inhibition of DIPG glioma cells, dose response, cell-based, SU-DIPG-XIII, MIPE4.0, CellTiter-Glo, qHTS (AID 1347061; cut-off not given, nearly all actives have AC50 up to about 37 µM;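 note: cells exposed to compound for 48 hours before readout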); conditions: SU-DIPG-XIII viability, CellTiter-Glo ATP luminescence
[2] = growth inhibition of DIPG glioma cells, dose response, cell-based, SU-DIPG-XIII, MIPE5.0, CellTiter-Glo, qHTS (AID 1347064; cut-off not given, nearly all actives have AC50 up to about 23 µM); conditions: SU-DIPG-XIII viability, CellTiter-Glo ATP luminescence
[3] = biological target: NAD(+) hydrolase SARM1 (Homo sapiens) (UniProt Q6SZW1); experiment: SARM1 TIR NADase inhibitors, cell lysate, NAD-Glo luminescence (AID 1508614;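 active = compound whose remaining NAD level is above about 45 nM, limit read from the data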;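 note: higher remaining NAD means stronger inhibition of SARM1 NADase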); conditions: SAM-TIR HEK293T lysate NADase, at 1 µM, stronger effect = higher value
Chain of NAD(+) hydrolase SARM1 (Homo sapiens) (Q6SZW1 whole entry, looked up): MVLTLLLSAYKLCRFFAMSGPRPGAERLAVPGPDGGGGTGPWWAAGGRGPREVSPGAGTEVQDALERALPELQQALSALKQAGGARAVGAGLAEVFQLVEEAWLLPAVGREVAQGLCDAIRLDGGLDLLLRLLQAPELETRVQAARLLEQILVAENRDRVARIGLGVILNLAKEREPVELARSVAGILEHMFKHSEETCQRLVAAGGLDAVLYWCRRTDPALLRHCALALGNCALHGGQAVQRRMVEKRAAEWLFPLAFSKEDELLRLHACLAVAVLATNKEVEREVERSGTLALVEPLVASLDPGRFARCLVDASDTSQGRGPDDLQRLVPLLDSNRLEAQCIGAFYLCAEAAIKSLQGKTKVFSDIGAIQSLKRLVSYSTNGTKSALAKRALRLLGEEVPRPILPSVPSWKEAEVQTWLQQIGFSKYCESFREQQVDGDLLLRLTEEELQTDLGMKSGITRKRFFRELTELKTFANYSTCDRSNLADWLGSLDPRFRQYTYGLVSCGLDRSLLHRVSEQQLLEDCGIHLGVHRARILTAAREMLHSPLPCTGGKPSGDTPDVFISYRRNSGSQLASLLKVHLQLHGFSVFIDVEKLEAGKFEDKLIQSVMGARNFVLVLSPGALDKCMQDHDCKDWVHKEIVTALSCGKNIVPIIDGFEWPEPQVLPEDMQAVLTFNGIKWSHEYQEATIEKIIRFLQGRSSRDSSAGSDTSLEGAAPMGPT

[4] = LFS_MB_P medulloblastoma growth inhibition, cell-based, chromothripsis tumors, cisplatin or BGB combos (AID 1671449); conditions: LFS_MB_P medulloblastoma cells;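 note: cells exposed for 96 hours; 0% = vehicle DMSO and 100% = killing by high DMSO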
[5] = HDN33 neuroblastoma growth inhibition, cell-based, chromothripsis tumors, cisplatin or BGB combos (AID 1671450); conditions: HDN33 neuroblastoma cells, stronger effect = higher value;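 note: cells exposed to compound for four days; 0% = vehicle DMSO and 100% = cell killing by high DMSO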
[6] = ICB984 medulloblastoma cell growth inhibition, synergistic combos for chromothripsis tumors, cisplatin or BGB combos (AID 1671451; call rule not given here;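 note: cells exposed for 96 hours before readout; 0% = vehicle DMSO and 100% = killing by high DMSO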); conditions: ICB984 medulloblastoma cells, drug combinations, stronger effect = higher value
[7] = LFS_MB_1R medulloblastoma cell growth inhibition, synergistic combos for chromothripsis tumors, cisplatin or BGB combos (AID 1671452); conditions: LFS_MB_1R medulloblastoma cells, stronger effect = higher value;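 note: cells exposed for 96 hours before readout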
[8] = HTB85 osteosarcoma cell growth inhibition, synergistic combos for chromothripsis tumors, BGB or cisplatin IC20 combos (AID 1671453); conditions: HTB85 osteosarcoma cells, drug combinations, stronger effect = higher value;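 note: cells exposed for 96 hours before readout; 0% = vehicle DMSO and 100% = high DMSO killing control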
[9] = CRL2098 osteosarcoma cell growth inhibition, synergistic combos for chromothripsis tumors, BGB or cisplatin IC20 combos (AID 1671454); conditions: CRL2098 osteosarcoma cells, drug combinations, stronger effect = higher value;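 note: cells exposed for 96 h before readout; 0% = vehicle DMSO and 100% = killing by high DMSO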
[10] = HD-MB03 medulloblastoma cell growth inhibition, synergistic combos for chromothripsis tumors, BGB or cisplatin IC20 combos (AID 1671455; in the data active = inhibition above about 83%;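 note: 0% = vehicle DMSO and 100% = high DMSO as cytotoxic control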); conditions: HD-MB03 medulloblastoma cells, stronger effect = higher value
[11] = MDA-MB-436 breast carcinoma cell growth inhibition, synergistic combos for chromothripsis tumors, BGB or cisplatin combos (AID 1671458; call rule not given here;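 note: cells exposed for 96 hours; 0% = vehicle DMSO and 100% = killing by high DMSO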); conditions: MDA-MB-436 breast carcinoma growth inhibition, drug combinations, stronger effect = higher value
[12] = growth inhibition of BT084 medulloblastoma cells, cell-based, ICGC_MB145, cisplatin and BGB IC40 combos (AID 1671461); conditions: drug combinations, stronger effect = higher value;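 note: cells exposed to drugs for 96 hours; 0% = vehicle DMSO and 100% = high DMSO full killing control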
[13] = growth inhibition of RCMB18 medulloblastoma cells, cell-based, cisplatin and BGB IC40 combos (AID 1671462); conditions: stronger effect = higher value;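 note: cells exposed to compound for four days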
[14] = growth inhibition of CRL1545 osteosarcoma cells, cell-based, cisplatin and BGB IC20 combos (AID 1671464); conditions: stronger effect = higher value;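 note: cells exposed to compound for 96 hours before readout; 0% = vehicle DMSO and 100% = high DMSO killing control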
[15] = circadian clock period modulators, cell-based, LOPAC library, luminescence reporter (AID 2774; call rule not given here;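 note: values are relative to mean of DMSO wells on each plate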); conditions: circadian reporter cells, at 7 µM, actives lie on both sides
[16] = system: Hepatitis C virus NS3 helicase; experiment: HCV NS3 helicase inhibitors, primary screen, biochemical, fluorescence polarization, LOPAC1280 library (AID 687035; in the data active = inhibition above about 37%); conditions: Purified HCV NS3 helicase, Cy5-dT15 ssDNA binding fluorescence polarization; stronger effect = higher value; concentration not given here
[17] = Cy5 fluorescence quenching or enhancement artefacts, artefact control for HCV NS3 helicase inhibitor project, biochemical, LOPAC1280 (AID 687037; call rule not given here); conditions: Cy5-DNA-NS3h complex fluorescence interference counterscreen
[18] = at 0.5 µM, stronger effect = higher value
[19] = measured here: combination with BGB IC20, at 0.005 µM
[20] = measured here: combination with BGB IC40, at 0.005 µM
[21] = measured here: combination with BGB IC40, at 0.05 µM
[22] = measured here: combination with cisplatin, at 0.5 µM, stronger effect = higher value
[23] = measured here: combination with cisplatin, at 5 µM, stronger effect = higher value
[24] = measured here: with BGB IC20 combination, at 0.5 µM
[25] = measured here: with cisplatin IC20 combination, at 0.5 µM
[26] = measured here: 5 uM single agent, at 5 µM
[27] = measured here: combination with cisplatin, at 0.5 µM
[28] = measured here: combination with cisplatin, at 5 µM
[29] = measured here: with BGB IC20, at 0.5 µM
[30] = measured here: with BGB IC20, at 5 µM
[31] = measured here: with cisplatin IC20, at 0.5 µM
[32] = measured here: with cisplatin IC20, at 5 µM
[33] = measured here: combination with BGB at IC20, at 0.5 µM
[34] = measured here: combination with cisplatin at IC20, at 0.5 µM
[35] = measured here: combo with BGB at IC20, at 0.5 µM
[36] = measured here: combo with cisplatin at IC20, at 0.5 µM
[37] = measured here: BGB combination, at 0.5 µM
[38] = measured here: BGB combination, at 5 µM
[39] = measured here: cisplatin combination, at 0.5 µM
[40] = measured here: cisplatin combination, at 5 µM
[41] = cisplatin combination, at 0.5 µM
[42] = measured here: BGB IC40 combination 0.05 uM, at 0.05 µM
[43] = measured here: BGB IC40 combination, at 0.05 µM

With `O=c1[nH]c(=O)n([C@H]2C[C@H](O)[C@@H](CO)O2)cc1C(F)(F)F` the outcome [1] was “inactive”, the outcome [2] was “inactive” and the remaining NAD [3] was 10 nM (inactive). For the same molecule, the inhibition [4, 18] was 36.4% (inactive), the inhibition [4, 19] was -2.27% and the inhibition [4, 20] was -21%. It also gave an inhibition [4, 21] of -26.7%, an inhibition [4, 22] of 71.9% and an inhibition [4, 23] of -10%. The inhibition ([5]; BGB combo, at 5 µM) was 76.1%, the inhibition ([5]; at 0.5 µM) was -26.4% (inactive) and the inhibition ([5]; cisplatin combo, at 5 µM) was 74.4%. For the same molecule, the inhibition [5, 24] was -34.8%, the inhibition [5, 25] was -33.1% and the inhibition ([5]; single agent, at 5 µM) was 78.3%. For the same molecule, the inhibition ([6]; BGB IC20 combo, at 0.005 µM) was -20%, the inhibition ([6]; BGB IC40 combo, at 0.005 µM) was -34.3% and the inhibition ([6]; BGB IC40 combo, at 0.05 µM) was -24%. For the same molecule, the inhibition ([6]; at 0.5 µM) was -27.9% (inactive), the inhibition ([6]; cisplatin combo, at 0.05 µM) was -27.5% and the inhibition ([6]; cisplatin combo, at 0.5 µM) was -36.1%. For the same molecule, the inhibition ([6]; cisplatin combo, at 5 µM) was -29.6%, the inhibition [6, 26] was -19.3% and the inhibition ([7]; at 0.5 µM) was -42% (inactive). It also gave an inhibition [7, 21] of -48.3%, an inhibition [7, 27] of -37.1% and an inhibition [7, 28] of -50.8%. The inhibition ([8]; at 0.5 µM) was -26.4% (inactive), the inhibition [8, 29] was -56.9% and the inhibition [8, 30] was -39.6%. The inhibition [8, 31] was -12.8%, the inhibition [8, 32] was 1.86% and the inhibition ([8]; single agent, at 5 µM) was 7.02%. For the same molecule, the inhibition ([9]; at 0.5 µM) was -101% (inactive), the inhibition [9, 33] was -90.6% and the inhibition [9, 34] was -100%. The inhibition ([10]; at 0.5 µM) was 46.7% (inactive), the inhibition [10, 35] was 44.2% and the inhibition [10, 36] was 72.4%. For the same molecule, the inhibition ([11]; at 0.5 µM) was -22.5% (inactive), the inhibition [11, 37] was -18.8% and the inhibition [11, 38] was 1.19%. For the same molecule, the inhibition [11, 39] was -44.6%, the inhibition [11, 40] was 12.8% and the inhibition ([12]; at 0.5 µM) was -27.4% (inactive). The inhibition [12, 41] was -13.4%, the inhibition ([12]; cisplatin combination, at 5 µM) was -12.4% and the inhibition [12, 42] was -6.58%. The inhibition ([12]; single agent, at 5 µM) was -41.3%, the inhibition ([13]; at 0.5 µM) was -14.2% (inactive) and the inhibition ([13]; cisplatin combo, at 5 µM) was -41.9%. It also gave an inhibition [13, 43] of -13.9%, an inhibition [13, 27] of -28.5% and an inhibition ([13]; single agent, at 5 µM) of -39.2%. For the same molecule, the inhibition ([14]; at 0.5 µM) was -43.3% (inactive), the inhibition [14, 24] was -61.7% and the inhibition [14, 25] was -37.1%. For the same molecule, the inhibition ([14]; single agent, at 0.05 µM) was -89% and the inhibition ([14]; single agent, at 5 µM) was 33.7%.

In the case of `Cc1c(C)c2c(c(C)c1O)CCC(C)(COc1ccc(CC3SC(=O)NC3=O)cc1)O2` (configuration not stated), the outcome [2] is reported as “inactive”.

For `CN1C[C@H]2c3ccccc3Oc3ccc(Cl)cc3[C@@H]2C1`, the outcome [1] was “inactive”.

In the case of `O[C@@H](CNC[C@H](O)[C@H]1CCc2cc(F)ccc2O1)[C@@H]1CCc2cc(F)ccc2O1`, the outcome [1] is reported as “inactive”.

For `CCOC(=O)Nc1ccc(NCc2ccc(F)cc2)nc1N`, the period change [15] was -0.33 h (inactive), the inhibition [16] was -3% (inactive) and the fluorescence ratio (interference) [17] was 1 (inactive). The outcome [2] was “inactive”, the inhibition [4, 18] was -13% (inactive) and the inhibition [4, 19] was -4.33%. It also gave an inhibition [4, 20] of 50.9%, an inhibition [4, 21] of -18.8% and an inhibition [4, 22] of 4.96%. The inhibition [4, 23] was -32.9%, the inhibition ([5]; BGB combo, at 5 µM) was -49% and the inhibition ([5]; at 0.5 µM) was 0.72% (inactive). The inhibition ([5]; cisplatin combo, at 5 µM) was -18.8%, the inhibition [5, 24] was -18.2% and the inhibition [5, 25] was 17%. The inhibition ([5]; single agent, at 5 µM) was -28.3%, the inhibition ([6]; BGB IC20 combo, at 0.005 µM) was -2.86% and the inhibition ([6]; BGB IC40 combo, at 0.005 µM) was -6.26%. For the same molecule, the inhibition ([6]; BGB IC40 combo, at 0.05 µM) was -38.3%, the inhibition ([6]; at 0.5 µM) was -14.8% (inactive) and the inhibition ([6]; cisplatin combo, at 0.05 µM) was -45.5%. The inhibition ([6]; cisplatin combo, at 0.5 µM) was -9.07%, the inhibition ([6]; cisplatin combo, at 5 µM) was -15.3% and the inhibition [6, 26] was -2.67%. For the same molecule, the inhibition ([7]; at 0.5 µM) was -9.81% (inactive), the inhibition [7, 21] was -17% and the inhibition [7, 27] was -23.8%. For the same molecule, the inhibition [7, 28] was -29.7%, the inhibition ([8]; at 0.5 µM) was 21.2% (inactive) and the inhibition [8, 29] was 57.6%. For the same molecule, the inhibition [8, 30] was 10.9%, the inhibition [8, 31] was -16.9% and the inhibition [8, 32] was 0.401%. For the same molecule, the inhibition ([8]; single agent, at 5 µM) was 1.76%, the inhibition ([9]; at 0.5 µM) was -23.9% (inactive) and the inhibition [9, 33] was -12.9%. The inhibition [9, 34] was -33.8%, the inhibition ([10]; at 0.5 µM) was -9% (inactive) and the inhibition [10, 35] was -9.72%. The inhibition [10, 36] was -9.37%, the inhibition ([11]; at 0.5 µM) was -12.4% (inactive) and the inhibition [11, 37] was -4.35%. For the same molecule, the inhibition [11, 38] was -17.6%, the inhibition [11, 39] was -28% and the inhibition [11, 40] was -26.4%. For the same molecule, the inhibition ([12]; at 0.5 µM) was 3.08% (inactive), the inhibition [12, 41] was 2.67% and the inhibition ([12]; cisplatin combination, at 5 µM) was -33.2%. The inhibition [12, 42] was 71.5%, the inhibition ([12]; single agent, at 5 µM) was 2.9% and the inhibition ([13]; at 0.5 µM) was -10.8% (inactive). For the same molecule, the inhibition ([13]; cisplatin combo, at 5 µM) was -27%, the inhibition [13, 43] was 4.05% and the inhibition [13, 27] was -15.1%. The inhibition ([13]; single agent, at 5 µM) was -7.25%, the inhibition ([14]; at 0.5 µM) was 5.77% (inactive) and the inhibition [14, 24] was -17.8%. It also gave an inhibition [14, 25] of 16.2%, an inhibition ([14]; single agent, at 0.05 µM) of -4.81% and an inhibition ([14]; single agent, at 5 µM) of -34.9%.

From PubChem BioAssay
